Screens: PubChem, National Center for Advancing Translational Sciences (NCATS)
Rows were chosen to be rich in hits. Some 11% of all compounds tested hit in one or more screens of this group.
CBFb-RUNX1 inh: qHTS Assay for Compounds Blocking the Interaction Between CBF-beta and RUNX1 for the Treatment of Acute Myeloid Leukemia; Runt-related transcription factor 1 (Homo sapiens) + Core-binding factor subunit beta …; AlphaScreen CBFb-His/RUNX1-biotin binding, biochemical; Potency, µM (highest dose often 59.8 µM), for inactives: at the top dose activity, negative = inhibition, actives largely listed as inhibitors; 230,000 tested, under 10 active; AID 1477, 2009; further: % of control where 0% means no effect
Target sequence (Q01196 whole entry, looked up): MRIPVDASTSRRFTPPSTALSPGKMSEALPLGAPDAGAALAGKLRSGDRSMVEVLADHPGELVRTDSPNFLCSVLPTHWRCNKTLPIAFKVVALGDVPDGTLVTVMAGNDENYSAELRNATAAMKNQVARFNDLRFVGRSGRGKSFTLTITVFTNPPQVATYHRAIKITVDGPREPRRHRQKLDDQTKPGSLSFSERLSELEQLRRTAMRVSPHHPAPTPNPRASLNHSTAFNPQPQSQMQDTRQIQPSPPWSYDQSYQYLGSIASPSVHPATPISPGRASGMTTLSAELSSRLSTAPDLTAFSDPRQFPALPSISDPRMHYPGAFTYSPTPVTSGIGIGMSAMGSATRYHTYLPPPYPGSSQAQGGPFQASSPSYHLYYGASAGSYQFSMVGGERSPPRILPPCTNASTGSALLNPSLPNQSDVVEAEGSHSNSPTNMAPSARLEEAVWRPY
Target sequence (Q13951 whole entry, looked up): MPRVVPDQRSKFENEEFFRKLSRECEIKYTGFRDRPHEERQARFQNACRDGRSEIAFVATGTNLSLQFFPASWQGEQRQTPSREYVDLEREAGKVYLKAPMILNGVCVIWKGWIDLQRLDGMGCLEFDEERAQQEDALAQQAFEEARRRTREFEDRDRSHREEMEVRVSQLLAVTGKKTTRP
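Proteins preincubated together for 20 min at RT before compound addition; 15 min later, nickel and streptavidin beads were added and left 90 min prior to AlphaScreen measurement.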
HPGD block: qHTS Assay for Inhibitors of HPGD (15-Hydroxyprostaglandin Dehydrogenase); 15-hydroxyprostaglandin dehydrogenase [NAD(+)] (Homo sapiens), P15428; purified HPGD, NADH fluorescence kinetic, PGE2 substrate; Potency, µM, inactives show top-dose activity change, negative = inhibition, hits mostly inhibitors; 4.3% of 150,000 active; active means well fitted inhibition curve with a large enough effect, not every such curve was filed as active; inconclusive means small, poorly fitted or top-dose-only effect, or another doubt; inactive means no such curve, though single readings can be large or run the other way; further: potency means the concentration at half of the fitted maximal effect; on the % scale 0 is the no-effect control and ±100 the full control effect
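NADH formation kinetics: reaction with 30 uM PGE2 and 1 mM NAD+ (final), 20 nM enzyme, Tris-HCl pH 8 with Tween 20, after 15 min compound preincubation at room temperature. Fluorescence change, last versus first of five reads.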
PNC inhibitor: High Content Assay for Compounds that inhibit the Assembly of the Perinucleolar Compartment. PC3M PTB-GFP, PNC prevalence imaging, 16 h; stronger effect = lower value. activity change (PNC), negative = inhibition, % at 10 µM. 3.1% of 140,000 active;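 active means readout at or below -70, meaning at least 70% loss of cells showing the perinucleolar compartment, a nuclear body marking cancer cells; inconclusive means readout between -30 and a set limit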;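 further: plate controls were DMSO wells for no effect and camptothecin positive control wells for full effect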
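PC3M cells stably expressing PTB-GFP, 750–1000 cells/well, treated 16 h at 37 °C with compound (23 nl of library stock), in duplicate. After paraformaldehyde fixation and Hoechst stain, imaged at 20x; PNC prevalence scored by image analysis.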
HTT aggregate: qHTS Multiplex Assay to Identify Dual Action Probes in a Cell Model of Huntington: Aggregate Formation (GFP); PC12 HttQ103-GFP aggregates, Acumen cytometry, 40 h; Potency, µM (top dose mostly 46.1 µM), without a hit: at the top dose activity change, negative = inhibition, actives largely listed as inhibitors; 1.1% of 220,000 active; AID 1688, 2009; further: potency means the concentration at half of the fitted maximal effect; on the % scale 0 is the no-effect control and ±100 the full control effect; nearly all actives have a fitted effect of over 60% in size
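Ecdysone-promoter PC12 model expressing HTT exon 1 Q103 fused to GFP, induced by tebufenozide at 100 nM final. Compounds titrated; aggregates sized 1–25 µm scored on a 488 nm laser cytometer.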
ALDH1A1 block: qHTS Assay for Inhibitors of Aldehyde Dehydrogenase 1 (ALDH1A1); Purified ALDH1A1, NADH fluorescence, propionaldehyde substrate; Aldehyde dehydrogenase 1A1 (Homo sapiens), P00352; 7.3% of 220,000 active; Potency, µM (titrated, usually from 75.3 µM), without a hit: top-dose activity, negative = inhibition, hits mostly inhibitors; active means well fitted inhibition curve with a large enough effect, not every such curve was filed as active; inconclusive means small, poorly fitted or top-dose-only effect, or another doubt; inactive means no such curve, though single readings can be large or run the other way;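 further: potency means the concentration at half of the fitted maximal effect; plate controls were no enzyme wells and a reference inhibitor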
HTT cytoprotect: qHTS Multiplex Assay to Identify Dual Action Probes in a Cell Model of Huntington: Cytoprotection (ATP). PC12 HTT-Q103 induced, cytoprotection, ATP luminescence, 40 h. Potency, µM (titrated, usually from 56.4 µM), inactives show cytoprotection (ATP increase), actives largely listed as activators. 0.14% of 230,000 active. AID 1471, 2008; further: potency means the concentration at half of the fitted maximal effect; % of control where 0% means no effect; nearly all actives have a fitted effect of over 45% in size
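Cells were plated at 1500 per well in phenol red-free DMEM with 5% equine and 5% calf serum. Tebufenozide (100 nM final) and compounds were added, then ATPlite reagent, and luminescence was read.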
Starred values were filed as active, the others as inactive; [ ] = another dose, or the depositor's remark. Unless noted, the call rests on the fitted dose curve; in most records, active means well fitted curve in the direction sought with a large enough effect; inconclusive means small, poorly fitted or top-dose-only effect, or another doubt; inactive means no such curve, though single readings can be large; an effect the other way counts as inactive or inconclusive.

For COc1ccc(NC(=O)NC23CC4(C)CC(C)(CC(C)(C4)C2)C3)cc1OC the results were CBFb-RUNX1 inh 0%, HPGD block -4%, PNC inhibitor -15, HTT aggregate -16%, ALDH1A1 block 8% and HTT cytoprotect 2%[10 µM].
For CCN=c1scc(-c2ccco2)n1/N=C/c1ccc(O)cc1 the results were CBFb-RUNX1 inh -10%, HPGD block inconclusive, PNC inhibitor inconclusive, HTT aggregate inconclusive, ALDH1A1 block 20µM* and HTT cytoprotect -2%[10 µM].
CCOC(=O)N1CCN(CCC(=O)Nc2ccc(OC)cc2)CC1 was read as CBFb-RUNX1 inh 3%, HPGD block -13%, PNC inhibitor 37, HTT aggregate -3%, ALDH1A1 block -8% and HTT cytoprotect -13%.
Screening Cc1cccc(CNc2cc(-c3ccccc3C)ncn2)c1 returned HPGD block 16µM*, ALDH1A1 block inconclusive and HTT cytoprotect -22%.
OC/C=C/c1ccccc1 was read as HTT aggregate 1% and HTT cytoprotect 3%.
`O=C(Nc1ccccc1)OC1CCCCc2cccnc21` (centres undefined) gave CBFb-RUNX1 inh 8%, HTT aggregate 5%[9.22 µM] and HTT cytoprotect -3%[10 µM].
Screening CC1(C)Cc2c(sc(NC(=O)c3ccco3)c2C(=O)O)CO1 returned CBFb-RUNX1 inh -3%, HPGD block -16%, PNC inhibitor -10, HTT aggregate -6%, ALDH1A1 block inconclusive and HTT cytoprotect -66%.
`Cc1cccc(NC(=O)c2nc(-c3ccccc3)n(-c3ccccc3)n2)c1C` gave CBFb-RUNX1 inh 6%, HPGD block -29%, PNC inhibitor 16, HTT aggregate 1%, ALDH1A1 block 32µM* and HTT cytoprotect 7%.
`CCN(CC)C(=O)c1sc(NC(=O)c2ccc(OC)c([N+](=O)[O-])c2)c(C#N)c1C` gave CBFb-RUNX1 inh 9%, HPGD block 18µM*, PNC inhibitor 0, HTT aggregate -18%, ALDH1A1 block -1% and HTT cytoprotect 2%[10 µM].
For CCc1nc2cc([N+](=O)[O-])c([N+](=O)[O-])cc2[nH]1 the results were CBFb-RUNX1 inh -2%, HPGD block -9%, PNC inhibitor -3, HTT aggregate -22% and ALDH1A1 block 7%.
For COc1ccc(Cc2n[nH]c(=S)o2)cc1 the results were CBFb-RUNX1 inh -3%, HTT aggregate 12%[9.22 µM], ALDH1A1 block inconclusive and HTT cytoprotect 10%[10 µM].
CCOC(=O)c1c(C)nc(SCC(N)=O)c(C#N)c1-c1ccccc1 was read as CBFb-RUNX1 inh 8%, HPGD block 0%, PNC inhibitor -114*, HTT aggregate 5% and ALDH1A1 block inconclusive.
Screening O=C(Cc1ccc2c(c1)OCCO2)N1CCN(S(=O)(=O)c2cccc(C(F)(F)F)c2)CC1 returned CBFb-RUNX1 inh -2%, HPGD block -8%, PNC inhibitor 11, HTT aggregate 12%, ALDH1A1 block 6% and HTT cytoprotect 6%[10 µM].
Screening Cc1cc(C)n(-c2ccc(Cl)c(C(=O)NCc3ccccc3)n2)n1 returned CBFb-RUNX1 inh 6%, HTT aggregate -7%, ALDH1A1 block -5% and HTT cytoprotect 15%[10 µM].
For COc1ccc(C(=O)NCCCn2ccnc2)cc1 the results were CBFb-RUNX1 inh 1%, HPGD block -8%, PNC inhibitor -27, HTT aggregate 24%, ALDH1A1 block 7.9µM* and HTT cytoprotect 20%.
Screening CC(C)(C)N1CC(c2nc3ccccc3n2Cc2ccc(Cl)cc2)CC1=O (centres undefined) returned CBFb-RUNX1 inh 5%, HPGD block -23%, PNC inhibitor -9, HTT aggregate -13%, ALDH1A1 block -11% and HTT cytoprotect 10%.
`CN(Cc1ccccc1)C(=O)c1ccc2c(c1)OCO2` gave CBFb-RUNX1 inh -7%, HPGD block 14µM*, PNC inhibitor 43, HTT aggregate 12%, ALDH1A1 block -4% and HTT cytoprotect -14%[10 µM].
For COC(=O)c1ccc(NC(=O)c2ccccc2NS(C)(=O)=O)cc1 the results were CBFb-RUNX1 inh 5%, HPGD block -12%, PNC inhibitor -104*, HTT aggregate inconclusive, ALDH1A1 block -2% and HTT cytoprotect -6%[10 µM].
Screening CCOc1nc(NC2CCCCC2)nc(NC(C)(C)C)n1 returned CBFb-RUNX1 inh 24%, HPGD block 1%, PNC inhibitor inconclusive, HTT aggregate -27%, ALDH1A1 block -6% and HTT cytoprotect -1%[1.9 µM].
`CCn1nnnc1NCc1ccc(N2CCCC2)cc1` gave CBFb-RUNX1 inh inconclusive, HPGD block -13%, PNC inhibitor 21, HTT aggregate 11%, ALDH1A1 block 35µM* and HTT cytoprotect 9%[10 µM].
`CC(=O)Nc1ccc2c(c1)/C(=C/c1ccc([N+](C)(C)C)cc1)c1ccccc1-2` gave HPGD block -1%, ALDH1A1 block -2%[13.5 µM] and HTT cytoprotect 0%[10 µM].
Screening O=C(NC(NC(=S)Nc1c(Cl)cccc1Cl)C(Cl)(Cl)Cl)OCc1ccccc1 (centres undefined) returned CBFb-RUNX1 inh 10%, HPGD block -13%, PNC inhibitor inconclusive, HTT aggregate 22µM*, ALDH1A1 block 10µM* and HTT cytoprotect -4%[10 µM].
`CCOC(=O)c1c(NC(=O)Cn2cnc3scc(-c4ccc(C)cc4)c3c2=O)sc(C)c1C` gave CBFb-RUNX1 inh 1%, HPGD block -29%, PNC inhibitor inconclusive, HTT aggregate inconclusive, ALDH1A1 block 14µM* and HTT cytoprotect 3%[10 µM].
`Cc1nn(-c2ccccc2)c(N)c1N=Nc1cccnc1` gave CBFb-RUNX1 inh -7%, HTT aggregate 2%, ALDH1A1 block -7% and HTT cytoprotect -11%[10 µM].
Screening CCN(CC)CCOCCOC(=O)C(CC)(CC)c1ccccc1 (tested in a mixture with another compound) returned HTT aggregate 9% and HTT cytoprotect -28%.
For Cc1ccccc1-n1c(N)c(C(=O)Nc2ccc(F)cc2)sc1=S the results were CBFb-RUNX1 inh -10%, HTT aggregate 36% and ALDH1A1 block 20µM*.
